Screening data as filed in PubChem.
TEAD-YAP inh: TEAD-YAP interaction inhibition, primary screen, TEAD-YAP interaction inhibitor project, luminescence, HEK-TIYL cells. inhibition, % at 9.12 µM. TEAD-Gal4/YAP UAS-luciferase luminescence. 640,000 tested, 1.4% active; in the data active = inhibition above about 32%;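 also: 0% = median of test compound wells and 100% = reference inhibitor wells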
GPR151 ag: activators of human GPR151, primary screen, cell-based, PathHunter beta-arrestin, luminescence; AID 1508602, 2020; G-protein coupled receptor 151 (Homo sapiens), Q8TDV0; activation, % at 11.2 µM; 650,000 tested, 1% active; PathHunter beta-arrestin GPR151 cells; in the data active = activation above about 4.9%;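 also: 0% = median of compound wells and 100% = cells with positive control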
FBW7 act: FBW7 E3 ligase activators, primary screen, biochemical, AlphaScreen, human. F-box/WD repeat-containing protein 7 (Homo sapiens), Q969H0. AlphaScreen FBW7–phospho-cyclin E peptide binding, activator screen. normalized activity (activation), % at 26.1 µM. 650,000 tested, 0.13% active. AID 1259310, 2017; in the data active = normalized activity above about 1.9%;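 also: purified mutant Fbw7 with reduced substrate affinity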
MITF inh: MITF inhibitors, primary screen, biochemical, AlphaScreen, human | AlphaScreen MITF homodimerization, bead proximity signal | inhibition, % at 2.6 µM | 650,000 tested, 0.91% active | AID 1259374, 2018; in the data active = inhibition above about 50%;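 also: 0% = vehicle wells with protein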
Target sequence (O75030 whole entry, looked up): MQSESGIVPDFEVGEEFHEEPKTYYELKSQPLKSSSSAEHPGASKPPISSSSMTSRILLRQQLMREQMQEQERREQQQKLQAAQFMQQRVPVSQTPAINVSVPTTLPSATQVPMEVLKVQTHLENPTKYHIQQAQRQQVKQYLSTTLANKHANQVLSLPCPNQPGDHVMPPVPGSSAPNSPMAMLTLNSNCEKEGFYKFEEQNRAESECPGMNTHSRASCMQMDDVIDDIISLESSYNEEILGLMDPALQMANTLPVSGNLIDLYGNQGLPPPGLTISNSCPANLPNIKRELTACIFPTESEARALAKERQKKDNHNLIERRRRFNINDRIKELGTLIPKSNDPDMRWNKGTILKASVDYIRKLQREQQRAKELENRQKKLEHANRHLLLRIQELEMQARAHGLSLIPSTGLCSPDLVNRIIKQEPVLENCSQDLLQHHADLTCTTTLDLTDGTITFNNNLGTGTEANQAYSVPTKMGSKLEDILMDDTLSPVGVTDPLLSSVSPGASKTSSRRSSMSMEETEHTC
MITF inh conf: MITF inhibitors, retest of hits, confirmation, biochemical, AlphaScreen, triplicate | shares compounds with MITF inh | AlphaScreen MITF homodimerization, biotin/His-MITF beads | inhibition, % at 2.6 µM | 4,700 tested, 16% active | AID 1259372, 2018;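 active = inhibition above a cutoff derived from the DMSO control wells, cut at about 28% in these data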;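 also: 0% = MITF dimer wells with DMSO only; inhibitors lower the bead chemiluminescence by keeping MITF from dimerizing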
AS interf DR: AlphaScreen optical interference compounds, dose response, counter-screen, biochemical, HTS | AlphaScreen optical interference counterscreen, cell-free | IC50, µM | 480 tested, 6% active | AID 1259373, 2018 | shares compounds with MITF inh; call rule not given here
AlphaScreen intf2: AlphaScreen optical interference compounds, counter-screen for MITF inhibitor project, biochemical, triplicate; inhibition, % at 2.6 µM; LysRS AlphaScreen counterscreen, signal interference; shares compounds with MITF inh; 4,700 tested, 7.6% active;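 active = inhibition above a cutoff derived from the DMSO control wells, cut at about 30% in these data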
Starred values were filed as active, the others as inactive; nt = no result given. Most compounds without a hit are left out; they make up all but 3.5% or so of the library.

SMILES	TEAD-YAP inh	GPR151 ag	FBW7 act	MITF inh	MITF inh conf	AlphaScreen intf2	others
CC(C)NC(=O)C1CCN(Cc2cccc(OCc3ccccc3)c2)CC1	5	0	1	57*	-10	-6
COc1cc(-c2ccnc(N)n2)ccc1NC(=O)[C@H]1COc2ccccc2O1	7	1	2.5*	66*	52*	-3	AS interf DR=>6.5
CCc1cccc(CC)c1-n1c(SCC(=O)NC)nnc1-c1cccnc1	-9	2	0	-17	nt	nt
COC(=O)c1ccc(OCCCCN2CC(C)OC(C)C2)cc1 (stereo not given)	-4	2	0	54*	16	2
O=C(/C=C/c1ccco1)Nc1cccc(NC(=O)/C=C/c2ccco2)n1	-48	-1	0	82*	49*	1	AS interf DR=>6.7
CN(C)CCCN(CCCN(C)C)Cc1ccc(F)c(F)c1	-1	0	0	56*	-12	-1
CCOc1ccc(S(=O)(=O)NC2CCCCC2)cc1-c1nc2c(C(C)(C)C)nn(C)c2c(=O)[nH]1	-3	-1	0	77*	9	10
COc1ccc(C(=O)OCC(=O)NC(=O)NC2CCCC2)c(O)c1	8	1	0	-6	nt	nt
O=C(CCCOc1ccc(Cl)cc1Cl)Nc1ncn[nH]1	-7	-1	0	-10	nt	nt
CCCCOc1ccc(C(=O)Nc2nc(-c3ccc(OC)cc3OC)cs2)cc1	-1	1	0	-12	nt	nt
Cc1ccc(CSc2nc3ccsc3c(=O)n2Cc2ccc(C)cc2)cc1	5	-1	0	14	nt	nt
CN1CCN(Cc2coc3c(Cl)cc(Cl)cc3c2=O)CC1	-3	1	0	64*	0	1
CCCCOc1ccc(N2C(=O)CC(N(C)CCc3ccc(OC)c(OC)c3)C2=O)cc1 (stereo not given)	5	-1	0	6	nt	nt
CC(=O)NC1(c2ccccc2F)CCN(C(=O)CCC(=O)O)CC1	3	-1	0	77*	4	16
Cc1ccc(NC(=O)c2ccc(NCCCN3CCN(c4cccc(Cl)c4)CC3)c([N+](=O)[O-])c2)cc1F	-8	-1	0	11	nt	nt
COc1cccc(CN2CCN(C(=O)c3ccc(F)cc3)CC2)c1	7	-2	0	60*	52*	21	AS interf DR=>5.3
Cc1ccc2[nH]c(C)c(CCN=C(N)NS(=O)(=O)c3ccccc3)c2c1	4	-2	0	24	nt	nt
COC(=O)C1=C(C)NC2=C(C(=O)CC(c3cccs3)C2)C1c1cccc(OC)c1 (stereo not given)	22	3	0	-4	nt	nt
CC1(C)CC(=O)c2sc(NC(=O)CS(=O)(=O)c3ccc(Cl)cc3)nc2C1	5	-2	0	-2	nt	nt
Cc1cc(NC(=O)c2ccccc2)sc1C	-37	-8	0	-5	nt	nt
CCCSc1nc(N2CCCCC2)c2c(c1C#N)CCCC2	-4	0	0	66*	-7	-5
CCOC(=O)c1c(C)oc2ccc(N(C(=O)c3ccncc3)S(=O)(=O)c3ccccc3)cc12	8	1	0	7	nt	nt
O=C1c2cccc3cccc(c23)C(=O)N1OS(=O)(=O)c1ccc2[nH]c(=O)[nH]c2c1	3	0	0	15	nt	nt
O=c1cc(-c2ccccn2)[nH][nH]1	-50	-3	-1	114*	110*	101*
O=C(Nc1nc2ccc(F)cc2s1)c1cccc(Oc2ccccc2)c1	-11	-1	0	-3	nt	nt
Nc1nc(Nc2ccccc2)nc2nc[nH]c12	-2	0	0	60*	2	12
O=C(Nc1nccs1)c1cccc2c1C(=O)c1ccccc1-2	8	-1	0	4	nt	nt
CCN1CCN(C2=C(Cl)C(=O)N(c3ccc(I)cc3)C2=O)CC1	12	1	0	9	nt	nt
CCn1c(C)cn2c3c(=O)n(CC(C)C)c(=O)n(C)c3nc12	6	-2	0	18	nt	nt
CCCCCC(=O)NNC(=O)c1ccc(-c2ccccc2)cc1	-5	-1	1	76*	24	-5
